Assay results taken from PubChem BioAssay AID624483 (NMMLSC, 2012).
The campaign covered roughly 360,000 compounds. About 11,000 (3.1%) were called active. Roughly 2% stayed inconclusive and do not appear here. Only a selection was taken, and actives are over-represented in it overall. Values without a mark were called inactive. Rule as the data show it: active = fluorescence intensity above about 16000; inconclusive = no clear call, values can overlap the other calls; inactive = below that.

Experiment: counter-screen for toxin protease inhibitors: compound fluorescence, primary screen, artefact control for toxin protease inhibitor project, biochemical, multiplex microsphere, HTS (AID 624483)
Details: compound autofluorescence counterscreen, microsphere flow cytometry; active compounds read high

SMILES	fluorescence intensity
O=[N+]([O-])c1ccc(CN2CC(N3CCC(c4ccccc4)CC3)CS2(=O)=O)cc1 (centres undefined)	4360
COc1ccc(-c2[nH][nH]c(=O)c2NC(=O)c2ccc([N+](=O)[O-])cc2)cc1	4210
CN(CC#CCC(c1ccccc1)c1ccccc1)C(C)(C)C	13300
N#Cc1ccc(C(c2ccc(C#N)cc2)n2cncn2)cc1	5930
COc1ccc(NC(=O)CN2C(=O)COc3ccc(S(=O)(=O)N4CCOCC4)cc32)cc1	4800
CC(C)(C)NS(=O)(=O)c1ccc(NC(=O)C2CCCO2)cc1 (centres undefined)	3950
O=c1c2ccccc2nc(N/N=C/c2ccccc2)n1O	24900 (active)
Cc1ccc(-c2nnc(SCC(=O)N/N=C/c3cccs3)n2-c2ccc(C)cc2)cc1	2620
CN1OC[C@@H]2CN(C(=O)c3cccnc3)[C@H](c3ccc(N4CCCCC4)cc3)C[C@@H]21	4430
N#CC1=C(N)Oc2cc(N)ccc2C1c1ccccc1 (centres undefined)	4230
CC1(C(=O)Nc2cccc3c2CCCC3)CCN1C(=O)C1(c2ccccc2)CC1 (centres undefined)	3760
CCOCCn1c(C(C)C)nc2ccccc21	3860
Cc1ccc2c(C)c(C(=O)N(C)Cc3ccncn3)oc2c1C	5730
CC1CCN(Cc2nc3c(c(=O)n(C)c(=O)n3C)n2CCc2ccccc2)CC1	3630
CCOC(=O)c1c(-c2ccccc2)oc2ccc(OC(=O)N(C)C)cc12	18300 (active)
CCOC(=O)C1=C(CCc2ccccc2)NC(=O)NC1c1ccc2ccccc2c1 (centres undefined)	3820
C=CCn1c(SCc2c(C)noc2C)nc2sc3c(c2c1=O)CCC(C)C3 (centres undefined)	2390
O=C(CCC(=O)Nc1ccccc1)N/N=C/c1ccccc1F	2560
CCOC(=O)c1cnc(SCC(=O)Nc2ccccc2C(=O)OC)nc1N	4740
CCOc1cc2[nH]c(=S)n(Cc3ccc(C(=O)N4CCN(C)CC4)cc3)c(=O)c2cc1OCC	5670
Cc1ccccc1S(=O)(=O)NC(=O)C1(C)CCN1C(=O)C1(c2ccc(Cl)cc2)CC1 (centres undefined)	4140
CSCCC(NS(=O)(=O)c1ccc2c(c1)oc(=O)n2C)C(=O)NCc1ccccc1 (centres undefined)	4490
Cc1occc1C(=O)NC1CCCN(Cc2ccc(CC(C)C)cc2)C1 (centres undefined)	7560
CC(Oc1ccc(F)cc1F)C(=O)/C=C/N(C)C (centres undefined)	24200 (active)

SMILES	fluorescence intensity
Cc1cc(C)cc(OCC(=O)Nc2ccc(S(=O)(=O)Nc3ccccn3)cc2)c1	2260
COc1cc(NC(=O)CN2C(=O)NC(C)(c3ccc(OC(F)F)cc3)C2=O)cc(OC)c1OC (centres undefined)	3820
C=CCn1c2c(c3ccccc31)CCC2	6080
Cc1nc(C(=O)Nc2ccc(Cl)cc2)sc1C1(C)CC(c2ccccc2)=NO1 (centres undefined)	3390
Cc1[nH]c2ccccc2c1C(=O)CN1CCCC(C)C1 (centres undefined)	3780
COC(=O)c1ccc(CSc2nncn2C)cc1	11000
c1cnn(-c2cc(N3CCOCC3)ncn2)c1	17000 (active)
COc1ccc(OC)c(C(=O)c2coc3ccc(O)c(CN4CCOCC4)c23)c1	22400 (active)
Cc1ccc(S(=O)(=O)C(C#N)c2nc3ccccc3nc2N2CCCC2)cc1C (centres undefined)	19400 (active)
COc1ccc(CNC2CCCCC2)cc1	22800 (active)
CN(C(=O)CN1C(=O)CCSc2ccc(S(=O)(=O)N3CCCC3)cc21)c1ccccc1	5730
O=C(Cc1ccccc1)N/N=C/c1ccc(Cl)cc1Cl	23400 (active)
COc1ccc(-n2cnnc2SCC(=O)Nc2cccc(S(N)(=O)=O)c2)cc1	5460
COc1cc(NC(=O)C2=CC(c3ccco3)=NS(=O)(=O)N2C)cc(OC)c1OC	4170
CCOc1ccc(OCC)c(NC(=O)CCS(=O)(=O)c2ccc(C)cc2)c1	3840
C=CCc1ccc(OCCOc2cccc(/C=N/n3cnnc3)c2)c(OC)c1	2600
O=C(CCNC(=O)c1ccc(Cl)cc1)NC1CCCc2ccccc21 (centres undefined)	5920
CCOC(=O)Cc1csc(SCC(=O)NC(C)C23CC4CC(CC(C4)C2)C3)n1 (centres undefined)	9570
Cc1ccc(-c2noc(CC(c3ccccc3)c3ccccc3)n2)cc1	4240
CCCCCn1nnnc1C1c2ccccc2C(=O)N1Cc1ccco1 (centres undefined)	6010
O=C(NCc1ccco1)C1CCCN(S(=O)(=O)c2ccccc2)C1 (centres undefined)	21200 (active)
Cc1ccc(C(=O)N(CN2CCCC2=O)c2ccc(F)cc2)cc1	24000 (active)
Cc1ccn(CC(=O)N2N=C(C(F)F)CC2(O)C(F)F)n1 (centres undefined)	2400
CCOC(=O)C1CCN(Cc2coc3ccc(Cl)cc3c2=O)CC1	20400 (active)

SMILES	fluorescence intensity
COc1ccc(-c2cnc3c(c2)C(=O)N([C@H](C)CO)C[C@@H](C)[C@H](CN(C)Cc2ccccc2)O3)cc1	3700
CCc1nc2c(OCC(=O)C(C)(C)C)cccn2c1N(C)C(=O)c1ccccc1F	3600
CCOC(=O)N/N=C1\CC(C)S(=O)(=O)c2ccc(Cl)cc21 (centres undefined)	3940
CC(=O)N1CCN(c2cccc(C)c2C)CC1	20800 (active)
O=C(/C=C/NCc1ccc(F)cc1)c1ccccc1	2490
O=C(Nc1c(-c2ccccc2)nc2c(Br)cc(Br)cn12)c1ccco1	3100
CC(C)CC1C(=O)N(Cc2cn(Cc3ccco3)nn2)CCS(=O)(=O)N1Cc1ccc(-c2ccc(Cl)c(Cl)c2)cc1 (centres undefined)	3840
O=C(NCC(F)(F)F)Nc1nnc(C(F)(F)F)s1	2520
COc1ccccc1OCC(=O)O/N=C(\N)c1ccccn1	6210
O=C(O)c1ccc(NC(=O)c2cccs2)cc1	23200 (active)
Cc1ccc(S(=O)(=O)NCC(=O)N(CC(=O)NC2CCCCC2)Cc2ccco2)cc1	3490
CC(=O)Nc1cccc(-c2cc3nc(NCc4cccnc4)n(C)c(=O)c3s2)c1	3710
CN(C)N1C(N)=C(C#N)C(c2ccc(Br)cc2)C2=C1CCCC2=O (centres undefined)	4350
O=c1oc2ccccc2c(CNc2ccccc2)c1[N+](=O)[O-]	3710
CC(=O)c1cc2c(cc1NC(=O)CN1CCCCCC1)OCO2	3760
Cc1ccc(SCCSc2ncccn2)cc1	4180
CC1(C)CC(=O)C=C(NCc2ccncc2)C1	16700 (active)
Cc1ccc(C(=O)N2CCCc3ccccc32)c(Cl)c1	3770
COC(=O)Cc1ccc(OC2(C)CCN(Cc3ccc4c(c3)OCCO4)C2)cc1 (centres undefined)	2970
CCN(CC)C(=O)CSc1ncnc2c1cnn2-c1ccccc1	3150
CS(=O)(=O)N1CCN(C(=O)c2cc3ccccc3oc2=O)CC1	20900 (active)
CN1CCCN(S(=O)(=O)c2ccc3c(c2)OCCO3)CC1	22400 (active)
COc1ccc(NC2=CC(=S)NC(C)(C)C2)cc1	26300 (active)
Cc1cccc(NC(=O)C2CCN(S(=O)(=O)c3cccc4cccnc34)CC2)c1	5170

SMILES	fluorescence intensity
CCCc1[nH]nc2c1C(c1ccc(Br)s1)C(C#N)=C(N)O2 (centres undefined)	2790
NC(=O)CSC1=Nc2ccccc2C2=NC(CCC(=O)NCc3ccc(F)cc3)C(=O)N12 (centres undefined)	3100
Cn1c(=O)c2cc(NC(=O)NCCc3cccs3)ccc2n1Cc1cccc(C(F)(F)F)c1	3800
CCOC(=O)[C@H]1Nc2ccc(Cl)cc2[C@@H]2[C@H]1C1CC(c3ccccc31)N2C(=O)OCc1ccccc1 (some centres undefined)	4370
O=C(CN(CC1CCCO1)C(=O)CNS(=O)(=O)c1ccccc1)NCc1ccccc1 (centres undefined)	4900
O=C(Cc1cccs1)N1CCCC(c2nc(-c3ccc(S(=O)(=O)N4CCCC4)cc3)no2)C1 (centres undefined)	16600 (active)
C[C@H](NC(=O)[C@@H]1CCCN1C(=O)[C@@H]1CCCN1C(=O)c1ccccc1)c1ccccc1	6120
O=C(CCN1C(=O)[C@H]2CC=CC[C@H]2C1=O)NCc1nc(-c2ccccc2)no1	4420
CCOc1ccc(C(=O)Nc2ccc(S(=O)(=O)Nc3cc(C)on3)cc2)cc1	3660
CC(=NCC1CCCO1)c1c(O)[nH]c(=O)[nH]c1=O (centres undefined)	2530
CC(=NCc1ccc2c(c1)OCO2)c1c(O)[nH]c(=O)[nH]c1=O	4690
COc1ccc(C(=O)C(C)OC(=O)c2cccc(S(=O)(=O)Nc3c(C)n(C)n(-c4ccccc4)c3=O)c2)cc1 (centres undefined)	3490
Oc1cccc2cc(-c3ccncc3)cnc12	2990
CCOC(=O)[C@]12CCC=C1N(Cc1ccccc1)C(=O)[C@H](CC(=O)N1CCCC1)C2	5780
CN(C(=O)c1cccc(NC(=O)C2CCN(C(=O)OC(C)(C)C)CC2)c1)C1CCC1	4250
Cc1ccc(S(=O)(=O)N2CCC(=O)N([C@H](COCc3ccccc3)C(C)C)CC2)cc1	5310
O=C(NCc1ccco1)C1CCCN(S(=O)(=O)c2cnc[nH]2)C1 (centres undefined)	5600
C=CCn1c(SCCOc2ccc(OC)cc2)nnc1C(NC(=O)c1ccc(OC)cc1)C(C)C (centres undefined)	24400 (active)
CCOc1ccc(C(C)=O)cc1COC(=O)CNC(=O)c1cccs1	6570
COc1ccc(N2C(=O)c3ccccc3NC2c2ccc(OC)c(CN3CCOCC3)c2)cc1 (centres undefined)	4330
Cc1cccc(CCNS(=O)(=O)c2ccc3c(c2)NC(=O)CO3)c1	6090
CCCCC(=O)Nc1ccc(C(=O)NCCCn2ccnc2)cc1	10500
